# Data taken from article PMC12136788.
# Changes are numbered by the printed parent chain. The full ranking holds about 5,800 sequences; the median of “enrichment r” is about 0.54, and the highest 2% start at about 16. This excerpt belongs to a sample that is enriched for the highest values.
# B1: chr10:16593140:16593241:-|3pUTR|ENSG00000148484|unk|total|mutant (ssRNA)
# RNA: GGGAGUUCUACAGUCCGACGAUCUUAUUUUUCUUUUCACUCUCUUUCUAAUGCUUCCCACCUUACCUUUCCGAUUCUUUUGCCCGGUGGGAGAUUGUUAUAAGGUCUUUAAACCAUUUCCAUUUGUUUCUUUAACAUUACCAACAACAGAGGAUUGAGCAUCA
# B2: chr5:72207278:72207408:+|3pUTR|ENSG00000131711|msi1_unk|FALSE|overlapping (ssRNA)
# RNA: GGGAGUUCUACAGUCCGACGAUCAGAGAACAAUGACCUCAUUUUAUUUUCUAUGUUAGUUAUUUAUUUCAAAAUUAACAUUUUAGUUGAUUUUUGUCUGAUAAGUCUAUGUUUUGCACUGCUAACUAUGAUGAGGGUUUAAAACAACAGAGGAUUGAGCAUCA
# B3: chr7:137014887:137014989:+|CDS|ENSG00000181072|unk|FALSE|unique (ssRNA)
# RNA: GGGAGUUCUACAGUCCGACGAUCGCUACUUGGCUACUGAUUAGAGAACGCAAAAUGAAUAACUCAACAAACUCCUCUAACAAUAGCCUGGCUCUUACAAGUCCUUAUAAGACAUUUGAAGUGGUGUUUAUUGUCCUGGUGGCUCAACAGAGGAUUGAGCAUCA
# B4: chr1:204554719:204554820:+|3pUTR|ENSG00000198625|unk|FALSE|unique (ssRNA)
# RNA: GGGAGUUCUACAGUCCGACGAUCAAGUACUUUCUUUUGACAGAAAUUUUCAUUCUGCUUGCCAUUGCUAUAUUCUCCCUUUAUAGGAGCCAUUGGAUUUCUUUCCUUUUGUGGGAAAUGUCCCAUUAGCAUUUUCAGAUCUUUCAACAGAGGAUUGAGCAUCA
# B5: chr8:41263181:41263319:-|3pUTR|ENSG00000104332|msi1|FALSE|unique (ssRNA)
# RNA: GGGAGUUCUACAGUCCGACGAUCCUUAAGUGAUUUGCCUGUAAUUUUGGAUGAUUAAAAAAUGUGUAUAUAUAUUAGCUAAUUAGAAAUAUUCUACUUCUCUGUUGUCAAACUGAAAUUCAGAGCAAGUUCCUGAGUGCGUGGCAACAGAGGAUUGAGCAUCA
# B6: chr12:76028832:76028933:-|3pUTR|ENSG00000139289|msi1|FALSE|unique (ssRNA)
# RNA: GGGAGUUCUACAGUCCGACGAUCAAAGGAAAAGACUGGAUAAACACAGGAUUUUCAGUAAGAAAACAACCCCAGUCUUGUCUUAGAAGCCACUUGUUGAGGAGUCUGUUGGGGGAAAAAAGAGGAUAUGCUUUUAAAGGUAGACAACAGAGGAUUGAGCAUCA
# B7: chr8:41263181:41263319:-|3pUTR|ENSG00000104332|msi1|total|mutant (ssRNA)
# RNA: B5 RNA with U75C, A76C, U83C, A84C
# B8: chrX:120258281:120258382:+|3pUTR|ENSG00000177485|msi1|FALSE|bound_elsewhere (ssRNA)
# RNA: GGGAGUUCUACAGUCCGACGAUCUGUACAAUCUUCCCUGUCAUGACUUUAAGUUCUACUUUUCAUUAACCAUGGCCUGAUAUUAGUUCUUAGAGCUUCUUGUGGCAAAAAUAAAAUGAUUUAAUUCUGAUGUUUGAGUGCGUGCAACAGAGGAUUGAGCAUCA
# B9: chr6:117694021:117694122:+|CDS|ENSG00000153989|msi1|total|mutant (ssRNA)
# RNA: GGGAGUUCUACAGUCCGACGAUCGCUGUCUCCGGAAGAUGGAAAAGCAGAUAUUGUAAGAGCUGCUCAGGACUUUUGCCAGUCCGCCGCCCAGAAGCAAAAGAGACCCACAGAUUUGGAUGCCGAUACGUCCGCCAGUUUACUCAACAGAGGAUUGAGCAUCA
# B10: chr6:117694021:117694122:+|CDS|ENSG00000153989|msi1|FALSE|unique (ssRNA)
# RNA: B9 RNA with C83U, C84A, C86U, C87A, C122U, C123A, C131U, C132A
# B11: chr10:17237356:17237519:+|3pUTR|ENSG00000026025|msi1_unk|FALSE|overlapping (ssRNA)
# RNA: GGGAGUUCUACAGUCCGACGAUCAGAUAGAUUUGGAAUAGGAAUAAGCUCUAGUUCUUAACAACCGACACUCCUACAAGAUUUAGAAAAAAGUUUACAACAUAAUCUAGUUUACAGAAAAAUCUUGUGCUAGAAUACUUUUUACAACAGAGGAUUGAGCAUCA
# B12: chr10:17237356:17237519:+|3pUTR|ENSG00000026025|msi1_unk|total|mutant (ssRNA)
# RNA: GGGAGUUCUACAGUCCGACGAUCAGACCGAUUUGGAACCGGAAUAAGCUCCCGUUCUUAACAACCGACACUCCUACAAGAUUCCGAAAAAAGUUUACAACAUAAUCCCGUUUACAGAAAAAUCUUGUGCCCGAAUACUUUUUACAACAGAGGAUUGAGCAUCA
# B13: chr6:105096826:105097152:-|3pUTR|ENSG00000112276|msi1|FALSE|unique (ssRNA)
# RNA: GGGAGUUCUACAGUCCGACGAUCACUUGCAACCUAGUUUUAAAAUACAUGAGGAUUUUAUGAAAGCUUUAUACAGACAUUUAUAGGAAACUCAUUCUUUGAUUUUAGGUGCCAUUUAAAUUGAUAACACUUACUUUAUAAAAACAACAGAGGAUUGAGCAUCA
# Molecular target: MSI1 full-length (mouse, UniProt Q61474 1-362)
# Sequence (Q61474 whole entry): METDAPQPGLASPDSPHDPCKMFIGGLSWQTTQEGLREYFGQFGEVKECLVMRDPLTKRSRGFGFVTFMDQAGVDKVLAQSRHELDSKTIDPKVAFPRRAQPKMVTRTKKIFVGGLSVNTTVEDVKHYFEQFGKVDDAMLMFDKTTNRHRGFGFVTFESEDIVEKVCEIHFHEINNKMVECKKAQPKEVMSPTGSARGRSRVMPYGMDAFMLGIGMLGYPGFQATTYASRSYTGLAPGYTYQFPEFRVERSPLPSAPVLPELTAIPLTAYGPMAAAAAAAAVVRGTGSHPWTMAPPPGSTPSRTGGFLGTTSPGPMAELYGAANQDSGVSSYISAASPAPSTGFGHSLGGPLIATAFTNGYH
# Experiment: nsRBNS (natural sequence RNA bind-n-seq); RBNS binding buffer (assumed for nsRBNS): 25 mM Tris pH 7.5, 150 mM KCl, 3 mM MgCl2, 0.01% Triton X-100, 500 ug/ml BSA, 20 U/ml SUPERase-In, 4 C; UNK is unkempt and MSI1 is Musashi-1; names of the RNAs are library labels; protein concentration not given here; high values mean tight binding
row,Binder,binding signal
1,B1,1.23 enrichment R
2,B2,1.11 enrichment R
3,B3,0.188 enrichment R
4,B4,0.583 enrichment R
5,B5,21.3 enrichment R
6,B6,0.854 enrichment R
7,B7,0.429 enrichment R
8,B8,0.662 enrichment R
9,B9,0.409 enrichment R
10,B10,17.5 enrichment R
11,B11,20.9 enrichment R
12,B12,0.307 enrichment R
13,B13,1.13 enrichment R
